This note sets out measurements from PubChem BioAssay AID485317 (Broad Institute, 2010).

Among all 290,000 compounds or so, about 11,000 (3.8%) were called active. Shown is part of a subset that was picked to be rich in actives. Values without a mark were called inactive.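 The calls were made as follows: active = mean replicate inhibition above about 79%, with every replicate also reaching it (limit read from the data); inconclusive = only one of the two criteria met; inactive = mean below limit and not every replicate reaching it.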

Sequence of FAD-linked sulfhydryl oxidase ALR (Homo sapiens) (P55789 whole entry, looked up): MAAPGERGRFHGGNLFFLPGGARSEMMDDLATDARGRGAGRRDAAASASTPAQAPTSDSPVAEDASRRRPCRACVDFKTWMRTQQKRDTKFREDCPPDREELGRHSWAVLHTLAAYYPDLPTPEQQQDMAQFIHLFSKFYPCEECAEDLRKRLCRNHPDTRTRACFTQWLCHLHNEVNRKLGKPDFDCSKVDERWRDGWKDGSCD

The assay has as its target FAD-linked sulfhydryl oxidase ALR (Homo sapiens) (UniProt P55789). In words: inhibitors of human ALR sulfhydryl oxidase, primary screen, biochemical, H2O2 detection, HRP-luminol luminescence, single point (AID 485317). The settings on record: purified ALR, DTT oxidation, active compounds read high, concentration not given here.
In general, inhibition refers to the relative decrease from the control value, in per cent. In the case of `O=C(Nn1cnnc1)c1ccc([N+](=O)[O-])cc1`, the inhibition was -3.87%.
For `O=S(=O)(NCCCc1ccccc1)c1ccc(Br)cc1` the value was 2.4%; for `C=CCOc1cccc(C2C(C(=O)c3ccc(C)o3)=C(O)C(=O)N2c2nnc(C)s2)c1` (configuration not stated), 92.9% (active).
For `CC1CCN(c2c(NCc3ccc(C(=O)NCc4ccccc4)cc3)c(=O)c2=O)CC1` the value was 6.63%; for `CCOC(=O)CSc1nc(C)c(Oc2ccc(Cl)cc2Cl)c(=O)[nH]1`, -20.9%; for `COC(=O)c1ccccc1NC(=O)c1ccccc1NS(C)(=O)=O`, 4.54%.
To `CC(C)(C)C(=O)CN1C2=NCCN2c2ccccc21` belongs 93.6% (active); to `O=[N+]([O-])c1cccc(Nc2c3ccccc3nc3ccccc23)c1`, -6.1%.
As to `CCCCn1c(N)c(N(CCC(C)C)C(=O)CC2OC(=O)c3ccccc32)c(=O)[nH]c1=O` (configuration not stated), the inhibition was -12.6%.
To `Cc1ccc(C(=O)N/C(=C/c2cccs2)C(=O)NCC2CCCO2)cc1` (configuration not stated) belongs -0.67%; to `COc1ccc(-c2sc3ccc(OC)cc3c2C#Cc2ccccn2)cc1`, 0.498%; to `Cc1cccc(NC(=O)CSC(N)=O)c1C`, 98.7% (active).
For `CCOc1ccc2oc(C(=O)N(CC)CC(=O)Nc3ccc(NC(C)=O)cc3)c(C)c2c1` the value was -6.04%; for `C=CCn1c(C2CC(=O)N(c3ccc(C)cc3)C2)nc2ccccc21` (configuration not stated), 87.3% (active); for `Cc1nn(Cc2ccccc2)c(C)c1CNC(=O)c1ccc(F)c(S(=O)(=O)N2CCOCC2)c1`, -0.911%.
For `CCn1c(SCc2ccccc2)nc2cc(OC)c(OC)cc2c1=O` the value was -2.54%.
Regarding `O=C(CSc1nc(Nc2ccccc2)nc(N2CCOCC2)n1)Nc1cc(Cl)ccc1O`, the inhibition was -0.209%.
For `Cn1c(-c2sc3cc(C(F)(F)F)cnc3c2-c2ccccc2)n[nH]c1=S` the value was 96.3% (active).
For `C[C@@H]1CN([C@@H](C)CO)C(=O)c2cc(NC(=O)C3CC3)ccc2O[C@H]1CN(C)C` the value was 1.71%; for `COc1ccc(-c2csc(Nc3ccc(O)cc3)n2)cc1`, 74.3%.
To `O=C(Cn1nc(Cc2cccnc2)c2ccccc2c1=O)NCC1COc2ccccc2O1` (configuration not stated) belongs -6%; to `Cc1cc(C)c2c(=O)[nH]c(SCC(=O)Nc3ccc(Br)cc3)nc2n1`, -7.51%; to `COCCCn1c(SCC(=O)Nc2ccccc2)nnc1-c1ccncc1`, -6.22%.
With `CCc1nnc(NS(=O)(=O)c2ccc(N=Cc3c(C)[nH]n(-c4ccc(C)cc4)c3=O)cc2)s1`, the inhibition was 63.1%.
To `S=C(Nc1ccc(Br)cc1Cl)NC1CCN(Cc2ccccc2)CC1` belongs -0.861%; to `Cc1nn(Cc2ccccc2)c(C)c1C(=O)NCCCN1CCCC1=O`, -2.84%.
For `COc1ccc(S(=O)(=O)N(C)C[C@@H]2Oc3ccc(NS(=O)(=O)c4cn(C)cn4)cc3C(=O)N([C@@H](C)CO)C[C@@H]2C)cc1` the value was 0.531%; for `CCC1CO/C(=C(\C(=C(Cl)Cl)N2CCOCC2)[N+](=O)[O-])N1` (configuration not stated), 81% (active).
For `CCOc1ccccc1OCC(=O)Nc1ccccc1C(=O)NC1CC1` the value was 20.6%.
Consider `CC1CCCN(Cc2nc3c(c(=O)n(C)c(=O)n3C)n2CC(=O)c2ccccc2)C1` (configuration not stated), for which the inhibition was -8.6%.
For `S=c1[nH]nc(NCCc2ccccc2)s1` the value was 95.1% (active).
For the compound `COc1ccc(C(=O)COC(=O)C(O)c2ccccc2)c(OC)c1` (configuration not stated), the inhibition is -0.55%.
Turning to `CC(C)CN(C(=O)CSc1nncn1C)C1CCS(=O)(=O)C1` (configuration not stated), the inhibition is 0.148%.
As for `CCN(c1ccccc1)S(=O)(=O)c1ccc(C(=O)Nc2ccccc2OC)cc1`, the inhibition is 2.02%.
To `COc1ccc(Cl)cc1NC(=O)COC(=O)c1ccc(Br)o1` belongs 3.97%.
Turning to `O=[N+]([O-])c1cccc(S(=O)(=O)NCc2ccccn2)c1`, the inhibition was -12.1%.
To `Clc1ccc(Nc2nc(-c3cccs3)cs2)nc1` belongs -1.13%; to `COc1cccc(OCCOc2cccc(/C=N/n3cnnc3)c2)c1`, -9.36%; to `COc1ccccc1C1C2=C(COC2=O)Nc2cc3c(cc21)OCO3` (configuration not stated), 97.9% (active).
As to `CCOC(=O)c1sc(=NC(=O)c2ccc(Br)cc2)n(C)c1C`, the inhibition is -3.96%.
To `COc1ccc(S(=O)(=O)N2CCN(CC(=O)N3CCOCC3)CC2)cc1OC` belongs -0.297%; to `C=CCC[C@H](Cc1ccc(F)cc1)C(=O)OC[C@H](C)NC(=O)[C@H](CC=C)CC(=O)N(CCO)Cc1ccccc1`, 2.24%; to `O=C(Nc1nsc(-c2ccccc2)n1)c1ccncc1`, 1.28%.
For `Cc1ccc(C)c2c1cc(C)c1nnc(SCC(=O)Nc3cccc(C(=O)O)c3)n12` the value was 3.23%.
Consider `CC(=O)Oc1cccc(N2C(=O)CC(Nc3ccc(N4CCOCC4)cc3)C2=O)c1` (configuration not stated), for which the inhibition was 97.2% (active).
For the compound `Cc1ccnc(N2CCCC(C(=O)Nc3cc(F)ccc3C)C2)n1` (configuration not stated), the inhibition was 87.3% (active).
For the compound `CC(C)(C)OC(=O)NCCCCCNC(=O)c1[nH]cnc1C(=O)Nc1nccs1`, the inhibition is -6.55%.
For `O=C(COc1ccccc1F)Nc1nc(-c2ccccn2)cs1` the value was -5.87%; for `Cc1ccc(C(=O)Oc2coc(CSc3nnc(NC(=O)c4cccs4)s3)cc2=O)cc1C`, 0.72%; for `CCc1nnc(NC(=O)CSc2nc3c(c(=O)n2-c2ccccc2OC)SCC3)s1`, 1.36%.
For `CCOC(=O)N1CCN(C(=O)c2ccc3c(c2)N(Cc2ccc(C)cc2)CCS3)CC1` the value was 93.4% (active).
To `O=C(Nc1nc(-c2cccnc2)cs1)c1ccccc1F` belongs 1.15%; to `CCOc1ccc(-c2cc(C(=O)N/N=C/c3ccc(O)cc3)c3ccccc3n2)cc1`, 1.65%; to `CCc1ccc(/C=C2\SC(N3CCOCC3)=NC2=O)cc1`, -8.77%.
With `Cc1cc(OCCCCOc2ccc(C#N)cc2)ccc1[N+](=O)[O-]`, the inhibition is 3.02%.
To `CC(=O)c1c(C)[nH]c(C(=O)N2CCN(S(=O)(=O)c3ccc(F)c(F)c3)CC2)c1C` belongs -0.525%; to `Cc1cc(=O)oc2c(C)c(OCC(=O)NCCN3CCOCC3)ccc12`, -3.13%; to `CCn1c(=S)[nH]c2cc(S(=O)(=O)N3CCOCC3)ccc21`, 67.1%.
`COC(=O)c1ccc(COc2ccc(/C=C/C(=O)c3ccc(OC)c(CSCC(=O)O)c3)cc2OC)cc1`: the inhibition is 99.4% (active).
Consider `COc1ccc(CN2CCN(C(=O)c3cc(C4CC4)nn3-c3ccccc3)CC2)cc1F`, for which the inhibition is -3.02%.
For the compound `Cc1ccc2nc(NC(=O)CSc3nc(=O)n(CCCN(C)C)c4c3CCC4)sc2c1`, the inhibition is 97.3% (active).
To `CSc1ccccc1NC(=O)C(C)N1C(=O)c2ccccc2S1(=O)=O` (configuration not stated) belongs -4.05%.
